# Sampled rows, rich in hits. Any-hit rate of the full collection: about 4.6%.
# TIM10 inh: growth inhibitors of isogenic TIM10 control yeast, primary screen, counter-screen for tim10-1 yeast inhibitor project, luminescence, uHTS. S. cerevisiae TIM10 strain growth, BacTiter-Glo luminescence, 24 h. inhibition, % at 10 µM. hit rate 1.4% among 330,000;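 active means inhibition of 40% or more at the single tested concentration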;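 further: wild-type TIM10 isogenic control strain grown at permissive 25 °C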
# tim10-1 inh: growth inhibitors of tim10-1 mutant yeast, primary screen, luminescence, uHTS. S. cerevisiae tim10-1 ts strain growth, BacTiter-Glo, 24 h. inhibition, % at 20 µM. hit rate 2.2% among 330,000;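 active means inhibition of at least 40%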;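 further: mutant grown at 25 °C; 0% = DMSO wells with yeast and 100% = wells holding no yeast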
# PfHsp90 yeast 2: growth inhibition of PfHsp90-expressing yeast, primary screen, antimalarial PfHsp90 inhibitor project, S. cerevisiae, BacTiter-Glo luminescence, single point, set 2. BacTiter-Glo ATP, 48 h; yeast lacking PDR1 and PDR3 efflux regulators. inhibition, % at 9.4 µM. hit rate 0.32% among 310,000. AID 504621, 2011;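 active means every replicate shows inhibition above about 80%, whatever the replicate mean, limit read from the data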;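 further: 0% = DMSO neutral controls and 100% = 20 µM radicicol positive controls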
# SKKanGAS inh: S. pyogenes SKKanGAS growth inhibitors in kanamycin, primary screen, streptokinase expression inhibitor project, SKKanGAS strain, BacTiter-Glo luminescence | hit rate 1.3% among 300,000 | inhibition, % at 7.5 µM | 6 h;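 active means mean replicate score, as percent of positive control median, at least 50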;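 further: strain carries kanamycin resistance gene driven by streptokinase promoter and grows in 40 µg/ml kanamycin; loss of luminescence reflects streptokinase promoter inhibition or plain growth inhibition; 0% = median of DMSO wells and 100% = positive control at its reference dose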
# NLRP3 yeast inh: NALP3 inflammasome inhibitors in reconstituted yeast, primary screen, luminescence, uHTS. Yeast reconstituted NLRP3/ASC/caspase-1, beta-gal luminescence, 24 h. inhibition, % at 10 µM. hit rate 0.39% among 330,000. AID 2825, 2010;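 active means inhibition of 50% or more; inactive means inhibition below 50%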;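 further: plate controls were induced DMSO wells for no effect and uninduced yeast grown without galactose for full effect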
# tim23-1 inh: growth inhibitors of tim23-1 mutant yeast, primary screen, luminescence, uHTS. S. cerevisiae tim23-1 growth, BacTiter-Glo luminescence, 24 h. inhibition, % at 20 µM. hit rate 1.3% among 330,000;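 active means growth inhibition of the mutant yeast at or above 50%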;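 further: temperature-sensitive mutant grown at 25 °C; plate controls were DMSO-treated mutant yeast for no effect and medium wells lacking yeast for full effect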
# tim23-1 confirm: tim23-1 mutant yeast growth inhibitors, confirmation, luminescence, single concentration. shares compounds with tim23-1 inh. S. cerevisiae tim23-1 growth, BacTiter-Glo luminescence, 24 h. inhibition, % at 20 µM. hit rate 83% among 4,400. AID 463218, 2010;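 active means inhibition above about 39% in either of two replicate wells at 20 µM, limit read from the data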;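 further: temperature-sensitive tim23-1 mutant grown at 25 °C; 0% = DMSO wells with yeast and 100% = medium wells without yeast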
# Starred values were filed as active, the others as inactive; / = no result shown.
SMILES,TIM10 inh,tim10-1 inh,PfHsp90 yeast 2,SKKanGAS inh,NLRP3 yeast inh,tim23-1 inh,tim23-1 confirm
c1ccc(-c2nc(-c3ccccn3)no2)cc1,3,-3,41,-6,12,19,/
Cc1ccc(O)c(C(=O)c2cnc3c(c2)CN(C)C(=O)N3)c1,7,11,21,-8,18,4,/
Cc1cccc(C(=O)Nc2cccc3c2CCCC3)c1,8,29,-17,-4,32,28,/
COc1cc(NC(=O)C(=O)NNC(=O)C2CCCCC2)c(OC)cc1Cl,-7,-1,-33,7,11,-5,/
CC(=O)N1CCN(c2ccc(NC(=O)c3ccc([N+](=O)[O-])o3)cc2Cl)CC1,35,13,-1,24,19,51*,76*
CCC(=O)N1CCc2cc(S(=O)(=O)NCCc3ccc(S(N)(=O)=O)cc3)ccc21,0,23,-6,0,6,13,/
COc1cccc(C(=O)Nc2ccccc2C(=O)N2CCCC2)c1,2,20,1,-2,4,94*,12
CN(C#N)c1nc(Cl)nc(Nc2cccc(Cl)c2)n1,13,40,11,7,10,69*,-55
O=C(NC(=S)Nc1ccc2c(c1)OCCO2)c1ccccc1,33,23,/,-10,47,54*,44*
CN(Cc1ccc(C(C)(C)C)cc1)C(=O)c1ccc2c(c1)OCO2,25,32,/,/,-37,42,/
O=C(Nc1ccc(F)cc1F)c1ccc(-n2cccn2)c([N+](=O)[O-])c1,-6,15,-9,-3,25,9,/
Cc1ccc(Nc2cc(C)c3ccc(O)cc3n2)cc1C,11,-16,9,-5,27,82*,36*
O=C(c1ccco1)N1CCN(C(=O)c2ccccc2OCc2ccc(Cl)cc2)CC1,-1,-10,10,13,19,-4,/
Cc1cc2c3c(c1)C(C)CC(C)(C)N3C(=O)C2=O (stereo unspecified),22,33,1,16,8,53*,55*
N#CCCN(C(=S)NC(=O)C1CCCCC1)c1ccccc1F,-3,1,/,/,8,4,/
CCOC(=O)C1=C(C)N=C2c3ccccc3C(=O)C2C1c1ccc(Cl)cc1 (stereo unspecified),9,13,37,18,4,18,/
Brc1ccc(-c2csc(Nc3nc(-c4ccc(Br)cc4)cs3)n2)cc1,8,13,-8,27,6,53*,12
O=C(NOCc1ccccc1)c1coc(-c2ccccc2)n1,-10,-29,-7,/,/,60*,36
COc1ccc(C(O)(C2CCCCC2)C(CN2CCOCC2)c2ccccc2)cc1 (stereo unspecified),19,36,4,5,5,34,/
O=C(Oc1ccc2ccc(O)cc2c1)c1ccccc1Cl,37,19,12,4,36,63*,52*
COc1ccc(NS(=O)(=O)c2ccc3c(c2)Cc2ccccc2-3)cn1,32,21,-69,-1,33,64*,29
CCc1ccc(NC(=S)N2CCN(c3cccc(OC)c3)CC2)cc1,-22,-44,5,-5,28,-17,/
N/C(CC(=O)Nc1ccc(F)cc1F)=N\OC(=O)c1cccs1,30,34,19,4,-1,61*,40*
CN(c1cccc(NC(=O)CN(c2cccc(Cl)c2)S(=O)(=O)c2ccc(Cl)cc2)c1)S(C)(=O)=O,6,18,9,18,8,20,/
Oc1ccc(Cl)cc1C1=NNC(c2cc(Br)cc3c2OCOC3)C1 (stereo unspecified),26,40,-14,32,1,56*,56*
SMILES,TIM10 inh,tim10-1 inh,PfHsp90 yeast 2,SKKanGAS inh,NLRP3 yeast inh,tim23-1 inh,tim23-1 confirm
Oc1cccc(/C=N/Nc2cccc3cccnc23)c1,15,10,2,1,31,53*,63*
N/C(=N\OC(=O)c1ccc(=O)n(Cc2ccccc2)c1)c1ccccn1,15,28,-8,-25,12,24,/
COc1ccc2ccccc2c1/C=N\NC(=O)c1ccc(C)s1,21,9,-8,/,28,51*,38
COc1ccc2nc3oc(C(=O)N4CCC(C(N)=O)CC4)cc3cc2c1,-5,6,-19,-2,8,10,/
Cc1ccnc(NC(=O)c2cc(F)c(F)cc2Cl)n1,20,28,-18,1,0,62*,47*
Cc1cc2oc(=O)cc(-c3ccccc3)c2c(C)c1-c1ccc(O)cc1,2,21,-84,/,/,61*,48*
O=C(OCC(=O)N1CCN(C(=O)c2ccco2)CC1)c1cn(-c2ccccc2)nc1-c1ccccc1,18,29,10,-3,14,18,/
O=S(=O)(c1ccc(NC(=S)N/N=C/c2ccc(Oc3ccccc3)cc2)cc1)N1CCOCC1,-9,4,16,-5,3,-2,/
O=C(Nc1cccc(NC(=O)c2ccc(-c3cccc(Br)c3)o2)c1)c1ccco1,19,-47,16,41,17,60*,43*
COc1cc(/C=N/NC(=O)c2cc(-c3cccc(OC(C)C)c3)nc3ccccc23)ccc1O,5,18,-44,25,14,18,/
O=Cc1ccccc1OCc1ccc2c(c1)OCO2,22,0,-11,7,-8,57*,56*
Cc1ccc(NC(=S)N(CCN2CCOCC2)Cc2ccccc2F)cc1Cl,35,37,0,-4,-3,6,/
O=C(NCc1ccccc1CN1CCCC1)C1CCN(C(=O)c2ccc(F)cc2)CC1,6,3,1,/,15,11,/
COc1ccc(S(=O)(=O)N2CCOC23CCN(S(=O)(=O)c2ccc(Cl)cc2)CC3)cc1,33,36,/,0,-1,52*,42*
Cc1ccc(S(=O)(=O)c2nc(-c3ccco3)oc2SC(C)C)cc1,10,-6,-1,5,28,31,/
Cc1ccc(/C=C/C(=O)c2c(C)nc3ccccn23)cc1,39,37,-38,23,20,35,/
c1ccc(-n2nc3c(ccc4cnnc43)[nH]2)cc1,21,24,-17,3,14,53*,50*
Cn1nc(-c2ccccc2)c(C(=O)Nc2ccc(C(F)(F)F)cc2)c1Cl,-70,-73,-21,-1,9,-4,/

# From PubChem BioAssay
